Compounds without any hit were thinned out: in the full panel of roughly 83,000, 20% have a hit.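 Plates (96-well) were seeded with cells, treated with compound at one concentration, and incubated for 48 hours before percent growth was determined.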 A number with no mark means an inactive call. The source made the active and inactive calls. How the source made its calls: active means growth percent below 10; inactive means the rest.
Experiments:
Assay in all cases: NCI-60 one-dose screen, 48 h (100 = growth as untreated, 0 = no growth, -100 = all killed)
Conditions in all cases: 10 µM unless noted
[1] = system: SN12C renal
[2] = system: UO-31 renal
[3] = system: ACHN renal
[4] = system: CAKI-1 renal
[5] = system: A498 renal
[6] = system: CCRF-CEM leukemia
[7] = system: MOLT-4 leukemia
[8] = system: SR leukemia
[9] = system: RPMI-8226 leukemia
[10] = system: OVCAR-8 ovarian
[11] = system: OVCAR-5 ovarian
[12] = system: OVCAR-4 ovarian
[13] = system: SK-OV-3 ovarian
[14] = system: IGROV1 ovarian
[15] = system: OVCAR-3 ovarian
[16] = system: HS 578T breast
[17] = system: NCI/ADR-RES ovarian
[18] = system: T-47D breast
[19] = system: TK-10 renal

O=C(Nc1nc(-c2ccccc2)cs1)c1cc(O)c(O)c(O)c1
growth [1]: 50.5%
growth [2]: 24.6%
growth [3]: 40.3%
growth [4]: 26.4%
growth [5]: 85.9%
growth [6]: 9.11% (active)
growth [7]: 17.1%
growth [8]: 8.07% (active)
growth [9]: 17.8%
growth [10]: 39%
growth [11]: 89.4%
growth [12]: 44.5%
growth [13]: 70%
growth [14]: 33.2%
growth [15]: 22.3%
growth [16]: 73.6%
growth [17]: 47%
growth [18]: 31.2%

O=C(/C(=C/c1ccc([N+](=O)[O-])cc1)c1ccccc1)c1ccccc1
growth [1]: 35.1%
growth [2]: 43.1%
growth [3]: 40.9%
growth [4]: 48.6%
growth [5]: 77%
growth [6]: 0.582% (active)
growth [7]: -2.9% (active)
growth [8]: 0.152% (active)
growth [9]: -10.5% (active)
growth [10]: 8.51% (active)
growth [11]: 76.3%
growth [12]: 57.8%
growth [13]: 92.7%
growth [14]: 74.1%
growth [15]: 16.4%
growth [16]: 57.9%
growth [17]: 46.5%
growth [18]: 72%

O=C(Nc1nc(-c2ccc(Cl)cc2)cs1)c1cc(O)c(O)c(O)c1
growth [1]: 22.6%
growth [2]: 6.01% (active)
growth [3]: 15.9%
growth [4]: 8.69% (active)
growth [5]: 77.1%
growth [6]: 8.08% (active)
growth [7]: 4.68% (active)
growth [8]: 0.551% (active)
growth [9]: 17.1%
growth [10]: 15.5%
growth [11]: 62.6%
growth [12]: 27.8%
growth [13]: 43.4%
growth [14]: 15.7%
growth [15]: 40.1%
growth [16]: 61.9%
growth [17]: 13.6%
growth [18]: 25.4%

O=C1NCN(c2ccccc2)C12CCN(CCCC(c1ccc(F)cc1)c1ccc(F)cc1)CC2
growth [1]: 60.5%
growth [2]: 26.1%
growth [19]: 66.1%
growth [3]: 61.7%
growth [5]: 57.7%
growth [6]: 94.4%
growth [8]: 8.54% (active)
growth [9]: 102%
growth [10]: 66.1%
growth [11]: 83.2%
growth [12]: 48.5%
growth [13]: 73.4%
growth [14]: 47.7%
growth [15]: 66.8%
growth [16]: 69.3%
growth [17]: 69.9%
growth [18]: 94.2%

CCOC(Cc1c(N)[nH]c(=S)[nH]c1=O)OCC
growth [1]: 110%
growth [2]: 86%
growth [19]: 108%
growth [3]: 94.9%
growth [5]: 104%
growth [7]: 88%
growth [8]: 90.8%
growth [10]: 96.2%
growth [11]: 93.9%
growth [13]: 107%
growth [14]: 104%
growth [15]: 120%
growth [16]: 120%
growth [17]: 102%
growth [18]: 99%

CCCCCCCCCCCCCCCCCc1nccn1CCO
growth [1]: 52.2%
growth [2]: 47.5%
growth [19]: 112%
growth [3]: 63.7%
growth [5]: 72.5%
growth [6]: 79.7%
growth [7]: 65.6%
growth [9]: 82.3%
growth [10]: 80%
growth [11]: 71.4%
growth [13]: 94.6%
growth [14]: 68.5%
growth [15]: 86.2%
growth [16]: 83.4%
growth [17]: 59.9%
growth [18]: 47.1%

N#CCCN(CCO)c1ccccc1
growth [1]: 97.6%
growth [2]: 89.5%
growth [19]: 93.7%
growth [3]: 106%
growth [5]: 96.4%
growth [7]: 90%
growth [8]: 86.3%
growth [10]: 102%
growth [11]: 108%
growth [13]: 101%
growth [14]: 103%
growth [15]: 105%
growth [16]: 102%
growth [17]: 112%
growth [18]: 92%

COc1cc2c(-c3nc4cc(Cl)c(F)cc4s3)cc(=O)oc2c(C)c1OC
growth [1]: -73.8% (active)
growth [2]: -94.4% (active)
growth [3]: -83.8% (active)
growth [4]: -78.5% (active)
growth [5]: 8.7% (active)
growth [6]: -72.5% (active)
growth [7]: -43% (active)
growth [8]: -53.9% (active)
growth [9]: -56% (active)
growth [10]: -58.8% (active)
growth [11]: -65.5% (active)
growth [12]: -92.9% (active)
growth [13]: -85% (active)
growth [14]: -43.6% (active)
growth [15]: -98.6% (active)
growth [16]: -0.186% (active)
growth [17]: -10% (active)
growth [18]: -14.1% (active)

COc1cc(C2=NN(C(C)=O)C(c3ccc(OC(C)=O)cc3OC(C)=O)O2)c(OC(C)=O)c2ccccc12 (stereo not drawn)
growth [1]: 19.1%
growth [2]: 5.38% (active)
growth [3]: 16.3%
growth [4]: 8.08% (active)
growth [5]: 25.2%
growth [6]: -1.14% (active)
growth [7]: -2.56% (active)
growth [8]: 2.88% (active)
growth [9]: 8.23% (active)
growth [10]: 8.46% (active)
growth [11]: 54%
growth [12]: 21.1%
growth [13]: 20.1%
growth [14]: 21.7%
growth [15]: 20.5%
growth [16]: 56.7%
growth [17]: 11.7%
growth [18]: 11.3%

— PubChem BioAssay (NCI)
